Assay results from PubChem BioAssay (EPA / NIEHS).
Results filed as inconclusive are left out. The source made the active and inactive calls. How the source made its calls: active means hit-call score of the fitted dose curve at least 0.9, where 1 is the maximum; inconclusive means response in the unintended direction; inactive means score below 0.9.

test: CCTE_Mundy_HCI_hNP1_CellTiter: CCTE's Cell Titer-Glo 2 Assay in human neuroprogenitor cells for Viability, Mundy Lab (AID 2284241)
Experimental: CCTE_Mundy_HCI_hNP1_CellTiter is a multiplexed, cell-based-readout assay that uses neural stem cells derived from a neuroepithelial cell lineage of WA09 embryonic cells with measurements taken at […] after chemical dosing in a microplate: 96-well plate.CCTE_Mundy_HCI_hNP1_CellTiter is one component of the CCTE_Mundy_HCI_hNP1_CellTiter assay. It measures cell viability related to ATP content using Luminescent Reporter.Data from the assay component CCTE_Mundy_HCI_hNP1_CellTiter was analyzed at the endpoint CCTE_Mundy_HCI_hNP1_CellTiter in the positive analysis fitting direction relative to DMSO as the negative control and baseline of activity. Using a type of viability reporter, loss -of-signal activity can be used to understand viability effects.
Human neural progenitor cells (hNP1) were obtained as cryopreserved cells from ArunA Biomedical, Athens Georgia. Cells are plated on pre-coated poly-L-ornithine/laminin clear bottom and opaque 96 well plates (day 0). Plates are placed in a 37 °C, 5% CO2 incubator for 40 to 44 hours at which time plates are removed from the incubator and 10 uL of a freshly made chemical solution is added to each well. Cell viability was based on number of cells per field or determined in sister plates using the CellTiter-Glo luminescent assay (Promega) which measures the amount of ATP present in each well. Twenty-four hours after chemical treatment, 50ul of CellTiter-Glo assay buffer was added to each well and the plate incubated for 30min at room temperature. Luminescence was then recorded in each well using a FLUOstar Optima plate reader (BMG LABTECH, Cary, NC).

SMILES | outcome
FC(F)(F)C(F)(F)C(F)(F)C(F)(F)C(F)(F)C(F)(F)C(F)(F)C(F)(F)CCS | inactive
N=C(N)C(F)(F)C(F)(F)C(F)(F)C(F)(F)C(F)(F)C(F)(F)C(F)(F)F | inactive
OCC(F)(F)C(F)(F)C(F)(F)F | inactive
FC(F)(F)C(F)(F)C(F)(F)C(F)(F)CCI | inactive
FC(F)(F)C(F)(F)C(F)(F)CI | inactive
O=C(CC(=O)C(F)(F)C(F)(F)F)C(F)(F)F | inactive
O=C(O)C(F)(F)C(F)(F)OC(F)(F)F | inactive
OCC(F)(F)C(F)(F)C(F)(F)C(F)F | inactive
FC(F)(F)C(F)(F)C(F)(F)C(F)(F)C(F)(F)C(F)(F)CC1CO1 (stereo not drawn) | inactive
OCCCC(F)(F)C(F)(F)C(F)(F)C(F)(F)C(F)(F)C(F)(F)C(F)(F)F | inactive
C=CC(=O)OCC(F)(F)C(F)(F)C(F)(F)C(F)(F)COC(=O)C=C | inactive
O=C(O)C(F)(F)C(F)(F)C(F)(F)C(F)(F)C(F)(F)C(F)(F)C(F)(F)C(F)(F)Cl | inactive
C=C(C)C(=O)OCC(F)(F)C(F)(F)C(F)(F)F | inactive
O=P(O)(O)OCCC(F)(F)C(F)(F)C(F)(F)C(F)(F)C(F)(F)C(F)(F)F | inactive
CC(CCl)OP(=O)(OC(C)CCl)OC(C)CCl (stereo not drawn) | inactive
O=C(O)C(F)(F)C(F)(F)C(F)(F)F | inactive
FC(F)(F)C(F)(F)C(F)(F)C(F)(F)C(F)(F)C(F)(F)C(F)(F)C(F)(F)F | inactive
CC(C)(C)C(=O)CC(=O)C(F)(F)C(F)(F)C(F)(F)F | inactive
